The whole screen tested about 63,000 compounds, of which about 1,100 (1.7%) were called active.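 The calls were made as follows: active = compounds whose percent cytotoxicity in the single-dose primary screen, scaled between solvent and toxic-drug controls, exceeds 50; inactive = the rest.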 Many of the other results were omitted from the sample, so actives are more common in it than they were. Results with a measured potency or affinity are listed apart.

A short description of the test: cytotoxicity in KRAS-transformed pancreatic duct cells, primary screen, cell-based, fluorescence, HTS (AID 431).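 Also: 0% = DMSO solvent wells and 100% = doxorubicin-treated wells.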 The following applies: HPDE-C7K KRASV12 cells, Alamar Blue viability, 48 h; at 10 µM; hits give high values. For orientation: Resazurin is reduced to fluorescent resorufin, in cell work by metabolically active cells.
On to `O=C(NCC(=O)N(Cc1ccccc1)C(C(=O)NC1CCCC1)c1ccco1)c1ccco1` (stereo not drawn), for which the cytotoxicity is -6.1% (inactive).
To `N#Cc1nc(COc2ccccc2F)oc1N1CCCCCC1` belongs -5.8% (inactive).
To `FC(F)(F)c1ccccc1Nc1nccs1` belongs 14.9% (inactive); to `CCn1c2ccccc2c2nnc(SCC(=O)NC(CC(C)C)C(=O)OC)nc21` (stereo not drawn), 2.3% (inactive); to `CC1CC(C)CN(S(=O)(=O)c2ccc3c(c2)oc(=O)n3CC(=O)N2CCOCC2)C1` (stereo not drawn), 2.5% (inactive).
To `COc1ccc(-c2nnc(SCC(=O)Nc3sc4c(c3C#N)CCC4)n2CC2CCCO2)cc1` (stereo not drawn) belongs -1.4% (inactive); to `CCOC(=O)C1=CN(C)C=C(C(=O)OCC)C1c1ccsc1`, 6.2% (inactive).
Regarding `CCOC(=O)CSc1nc2ccccc2c(=O)n1Cc1ccco1`, the cytotoxicity is -3% (inactive).
To `CCc1ncc(C(O)c2cccc(OC)c2OC)n1C` (stereo not drawn) belongs 6.9% (inactive); to `Cc1ccccc1C(=O)N1CCN(c2ccc(NC(=O)c3ccco3)cc2Cl)CC1`, 14.5% (inactive).
To `CC(/C=C/c1ccccc1)=N/O` belongs -7.4% (inactive).
To `Nc1nncn1C(=O)CCc1ccccc1` belongs 4% (inactive).
For the compound `COCCNS(=O)(=O)c1ccc2c(c1)C(=O)c1cc(S(=O)(=O)NCCOC)ccc1-2`, the cytotoxicity is -5.8% (inactive).
To `COc1ccc2oc(-c3ccccc3)c(C(N)=O)c2c1` belongs -8.2% (inactive).
To `CCOC(=O)c1cnc(-n2nc(C)cc2C)nc1NC(C)c1ccccc1` (stereo not drawn) belongs -13% (inactive); to `CC(C)c1nc(SCC(=O)NCc2ccccc2)n[nH]1`, -9.2% (inactive); to `Cc1nc(N)sc1-c1csc(Nc2ccccn2)n1`, -9.8% (inactive).
Consider `CCCCS(=O)(=O)c1sc2nc3c(cc2c1N)CCCC3`, for which the cytotoxicity was -4.6% (inactive).
To `N#CC(C#N)=c1ccc2c(c1)N1C3=C(CCCC3)CC3CCCCC31N=2` (stereo not drawn) belongs 71.7% (active); to `COc1ccc(OCc2nn3c(-c4ccccn4)nnc3s2)cc1`, 4% (inactive); to `COc1cc2c(cc1OC)C(C)N(C(=O)Cn1ncc3c1-c1ccccc1OC3)CC2` (stereo not drawn), -1.4% (inactive).
On to `COC(=O)c1c(C(=O)OC)c2n(c1C)Cc1ccccc1C2`, for which the cytotoxicity was 3% (inactive).
To `COC(=O)/C=C1\NCCSC1=O` belongs 35.9% (inactive); to `CCOC(=O)c1ccc(NC(=O)CCC(=O)OC)cc1`, 0% (inactive).
To `CCCn1nc(CC(=O)O)c2ccccc2c1=O` belongs 0.6% (inactive); to `CCOC(=O)CSc1nc2cc(OC)ccc2cc1C#N`, 12.3% (inactive); to `C=CCc1c(C)c(C#N)c2nc3ccccc3n2c1NCCN(C)C`, 5.5% (inactive).
To `CC(=O)N(CCc1ccccc1C)Cc1cc2cc3c(cc2[nH]c1=O)OCO3` belongs 53.3% (active).

Values taken from PubChem BioAssay AID431 (Sanford-Burnham Center for Chemical Genomics, 2006).
